This test addresses Serine/threonine-protein kinase Nek7 (Homo sapiens) (UniProt Q8TDX7). The following applies: at 1 µM.
Chain of Serine/threonine-protein kinase Nek7 (Homo sapiens) (Q8TDX7 whole entry, looked up): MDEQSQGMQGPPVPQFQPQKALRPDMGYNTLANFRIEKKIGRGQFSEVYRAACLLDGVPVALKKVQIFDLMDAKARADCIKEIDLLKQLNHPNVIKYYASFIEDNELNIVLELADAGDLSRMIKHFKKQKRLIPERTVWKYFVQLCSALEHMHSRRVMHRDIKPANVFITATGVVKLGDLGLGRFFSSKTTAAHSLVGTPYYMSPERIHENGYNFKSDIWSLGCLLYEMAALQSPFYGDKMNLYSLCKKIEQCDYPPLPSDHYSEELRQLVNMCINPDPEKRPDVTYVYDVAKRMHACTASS
As for `C/C(Nc1ccc(S(N)(=O)=O)cc1)=C1/C(=O)Nc2ccccc21`, the inhibition is -0.23%.
Consider `NC(=O)Cc1ccccc1Oc1nccc(-c2c(-c3ccc(F)cc3)ncn2C2CCNCC2)n1`, for which the inhibition came out at 2.73%.
For the compound `Fc1ccc(-c2ncn(CCCN3CCOCC3)c2-c2ccncc2)cc1`, the inhibition was found to be 1.74%.
The value for `c1ccc(Oc2ccc(Nc3ncc(-c4ccccc4)o3)cc2)cc1` was 1.97%.
The value for `COc1ccc2cc(-c3c(-c4ccncc4)nc(-c4ccc(S(C)(=O)=O)cc4C)n3C)ccc2c1` was 4.57%; that for `O=C(NCC1CC1)c1ccc(-c2cccc(C(=O)NC3CC3)c2)cc1` was 3.21%; that for `O=C(Nc1ccc(Oc2ccc3[nH]c(NC(=O)c4ccccc4)nc3c2)cc1)Nc1cc(C(F)(F)F)ccc1F` was 4.36%.
The value for `COc1cc2ncn(-c3cc(OCCc4ccccc4)c(C(N)=O)s3)c2cc1OC` was 2.45%; that for `C[C@@H](Oc1cc(-n2cnc3ccc(OCC4CCN(C)CC4)cc32)sc1C(N)=O)c1ccccc1Cl` was 9.78%; that for `CS(=O)(=O)CCNCc1cc(-c2cc3c(Nc4ccc(OCc5cccc(F)c5)c(Cl)c4)ncnc3s2)cs1` was 8.5%.
For `CCc1nccc2c1nc(-c1nonc1N)n2CC`, the inhibition is 1.72%.
Turning to `COc1cccc(/C=N/Nc2ncnc3c2cnn3-c2cccc(OC)c2)c1`, the inhibition worked out at 8.57%.
As to `COc1ccc2cc(-c3c(-c4ccncc4)nc(-c4ccc([S+](C)[O-])cc4C)n3C)ccc2c1` (stereo not drawn), the inhibition came out at 0.01%.
In the case of `O=C(Nc1n[nH]c2nc(-c3ccco3)ccc12)C1CC1`, the inhibition worked out at 2.61%.
The value for `Cc1ccc(C(=O)NC(C)C)cc1-c1ccc(C(=O)NCC2CC2)cc1` was -4.59%; that for `FC(F)(F)c1cccc(Nc2nccc(-c3cnn4nc(-c5ccccc5)ccc34)n2)c1` was 1.88%; that for `O=C(Nc1n[nH]c2cc(-c3cc(F)ccc3F)ccc12)C1CC1` was 3.5%.
The value for `CN(c1ccc(NC(=O)Nc2c(Cl)cccc2Cl)cc1)c1ccnc(Nc2cccc(CS(C)(=O)=O)c2)n1` was 1.59%; that for `COc1cc(Nc2ncc3c(C)nc(-c4cccc(Oc5ccccc5)c4)n3n2)cc(OC)c1OC` was 1.98%; that for `CNC(=O)c1cncc(/C=C/c2c(C)cccc2C)c1` was 0.6%.
The value for `NCc1ccc(-n2c(-c3nonc3N)nc3cnccc32)cc1` was 7.6%.
For `O=C1Nc2ccc(I)cc2C1=Cc1cc(Br)c(O)c(Br)c1`, the inhibition was found to be 10.6%.
The value for `NS(=O)(=O)c1ccc(Nc2cc(-c3ccc(O)c(F)c3)n[nH]2)cc1` was -3.23%.
The value for `CN(C)c1ccc2c(c1)/C(=C/Nc1ccc(S(N)(=O)=O)cc1)C(=O)N2` was 3.01%.
Regarding `Fc1ccc(-c2ncn(C3CCNCC3)c2-c2ccnc(Oc3ccc(F)c(F)c3)n2)cc1`, the inhibition is 6.72%.
As for `N#Cc1ccc(Oc2nccc(-c3c(-c4ccc(F)cc4)ncn3C3CCNCC3)n2)cc1`, the inhibition was 6.16%.
The value for `COc1cc(C)c(N(C)C(=O)CN(C)C)cc1Nc1nc(Nc2cccc(F)c2C(N)=O)c2cc[nH]c2n1` was 2.22%.
The value for `COc1cc2ncn(-c3cc(OCc4cccs4)c(C(N)=O)s3)c2cc1OC` was 2.38%.
The value for `CCc1cccc(CC)c1/C=C/c1cncc(C(=O)NC)c1` was 2.39%; that for `COc1ccc(C2=C(N3CCc4ccccc43)C(=O)NC2=O)cc1` was 3.74%.
Turning to `Fc1ccc(-c2c(-c3ccncc3)nc3n2CCS3)cc1`, the inhibition was found to be 2.47%.
The value for `CCS(=O)(=O)c1ccc(OC)c(Nc2ncc(-c3ccccc3Cl)o2)c1` was 2.67%; that for `CN(C)CCOc1ccc(-c2cc(-c3ccc4c(c3)CCC4=NO)c(-c3ccncc3)o2)cc1` was 0.51%.
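Further: reported values are mean inhibition of NEK7 from the GSK PKIS kinase screening panel.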
